Results filed as inconclusive are left out. A number with no mark means an inactive call. Calls come from the whole dose curve; as a rule, active = well fitted cell-killing curve with a large enough effect; inconclusive = small, poorly fitted or top-dose-only effect; inactive = flat fitted curve, though single readings scatter.
assay: qHTS of pediatric cancer cell lines to identify multiple opportunities for drug repurposing: Primary screen for control Hh wild type fibroblast cells (AID 1347106); conditions: Hh wild-type fibroblast viability, CellTiter-Glo luminescence, 48 h; series mostly up to 46 µM; activity change, negative = cytotoxic: at the top concentration;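 note: a drop in luminescence marks cytotoxicity and a rise apparent proliferation; nearly all actives have a fitted effect of over 55% in size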
Text: Drug repurposing or repositioning has been offered as a strategy for drug development in oncology programs. This approach has special potential for childhood cancers and other rare or orphan diseases, where the expected return on new drug development has been a disincentive to pharmaceuticals.
In this project we exploit the poly-pharmacology of drugs to discover new indications via phenotypic screening of a panel of 19 well-characterized cell lines derived from solid tumors seen in children and adolescents. The goal is to identify approved drugs with previously unrecognized anticancer properties that has the potential to reveal new mechanisms and biological processes involved in carcinogenesis or drug resistance. We employed a titration-based paradigm (quantitative high-throughput screening or qHTS), where all compounds were tested at multiple concentrations for their effect on cell viability. Concentration-response curves (CRCs) were derived directly from the primary screen, and both potency and efficacy values were used to identify compounds with robust bioactivity profiles. We screened the NIH Chemical Genomics Center (NCGC) Pharmaceutical Collection (NPC) and Mechanism Interrogation Plate (MIPE) small molecule collections of approved and investigational compounds against these cell lines; and measured metabolically active cells after 48 hours of compound treatment as a proxy for cell viability.
Assay Submitter: Nathalia J. Martinez, National Center for Advancing Translational Sciences, National Institutes of Health, Rockville, MD, USA; email: natalia.martinez@nih.gov
[1] Shen, M et al. Quantitative high-throughput phenotypic screening of pediatric cancer cell lines identifies multiple opportunities for drug repurposing. Oncotarget 2017 Dec 19;9(4):4758-4772. PMID 29435139.
The cells were obtained from University of North Carolina (UNC), Pediatric Preclinical Testing Program (PPT), and Coriell Institute (CI).
qHTS cell viability assay:
Cells were assayed in growth media at a density of 500-1,000 cells/well. Five microliters of cells were dispensed into 1,536-well, white, solid-bottom, TC-treated plates (Greiner Bio One) using a multidrop dispenser and incubated at 37 degrees C, 5% CO2, under a humidified atmosphere for 5 hours. Twenty-three nanoliters of compounds and controls (neutral control DMSO or positive control bortezomib at final concentration of 2.3 µM) were subsequently transferred by Kalypsys pintool. For primary screens, the MIPE collection was tested at 11-point dilutions (final concentrations range from 0.78 nM to 46 µM) and the NPC collection at 8-point dilutions (final concentrations range from 0.59 nM to 46 µM). Compounds tested in follow-up screens were assayed at 11-point dilutions. Cells were incubated for 48 hours, followed by addition of 3 µL of CellTiter-Glo (Promega). After a 15 min incubation at room temperature, samples were analyzed for luminescence intensity using a ViewLux High-throughput CCD imager equipped with clear filters.
% is set by controls: 0 for no effect and ±100 for the full control effect.

Structure (SMILES) | activity change, negative = cytotoxic
Nc1nc2ncc(CNc3ccc(C(=O)N[C@@H](CCC(=O)O)C(=O)O)cc3)nc2c(=O)[nH]1 | 1.88%
O=C(O)CNC(=O)c1ccccc1 | -6.89%
CN(C)/N=N/c1nc[nH]c1C(N)=O | -3.52%
C=CCc1ccc(O)c(OC)c1 | 1.9%
CCCOC(C(=O)OC1CCN(C)CC1)(c1ccccc1)c1ccccc1 | 3.85%
COc1cccc(CCc2ccccc2OCC(CN(C)C)OC(=O)CCC(=O)O)c1 (stereo not given) | -7.28%
COc1cc(-c2ccc(=O)[nH]n2)ccc1OC(F)F | -6.46%
COc1c(C)c2c(c(O)c1C/C=C(\C)CCC(=O)O)C(=O)OC2 | -22%
Cc1cc(O)c(C(C)C)cc1Cl | 12.9%
COc1cc2c(cc1OC)C(C(C(=O)N(CCc1ccc(OC)c(OC)c1OC)CCc1ccc(OC)c(OC)c1OC)c1ccccc1)=NCC2 (stereo not given) | 3.98%
CCCCOc1ccc(C(=O)CCN2CCCCC2)cc1 | -9.17%
O=C1OC2(c3ccc(O)cc3Oc3cc(O)ccc32)c2ccccc21 | -1.74%
Cc1ccnc(NS(=O)(=O)c2ccc(N)cc2)n1 | -1.28%
Cc1ncc(CSSCc2cnc(C)c(O)c2CO)c(CO)c1O | 18.5%
C[C@]12CCC(=O)C=C1[C@@H]1C[C@@H]1[C@H]1[C@@H]3[C@@H]4C[C@@H]4[C@@]4(CCC(=O)O4)[C@@]3(C)CC[C@@H]12 | 6.47%
CC(=O)c1ccc2c(c1)N(CCCN1CCC(CCO)CC1)c1ccccc1S2 | -10.3%
CC(=O)OCC(=O)[C@@]1(O)CC[C@H]2[C@@H]3CCC4=CC(=O)C=C[C@]4(C)[C@H]3[C@@H](O)C[C@@]21C | -3.71%
CCN(CC)C(=O)/C(C#N)=C/c1cc(O)c(O)c([N+](=O)[O-])c1 | -6.75%
CCOC(=O)[C@H](CCc1ccccc1)N[C@@H](C)C(=O)N1Cc2ccccc2C[C@H]1C(=O)O | 13.1%
CC(C)COC(=O)c1ccc(N)cc1 | 0.576%

Structure (SMILES) | activity change, negative = cytotoxic
Cc1ccc(Nc2c(F)cccc2Cl)c(CC(=O)O)c1 | 14.7%
CC(=O)OCC(=O)NCCCOc1cccc(CN2CCCCC2)c1 | 7.8%
C[C@]12CC[C@@H]3c4ccc(O)cc4CC[C@H]3[C@@H]1C[C@@H](O)[C@@H]2O | 8.11%
CC(=O)OCC(=O)[C@@]1(OC(C)=O)[C@@H](C)C[C@H]2[C@@H]3C[C@H](F)C4=CC(=O)C=C[C@]4(C)[C@@]3(F)[C@@H](O)C[C@@]21C | -3.06%
C[C@H]1[C@H](NC(=O)/C(=N/OC(C)(C)C(=O)O)c2csc(N)n2)C(=O)N1S(=O)(=O)O (stereo in doubt) | 7.95%
CCCSS/C(CCO)=C(\C)N(C=O)Cc1cnc(C)nc1N | 4.45%
NC[C@H]1O[C@H](O[C@H]2[C@H](O[C@@H]3O[C@H](CO)[C@@H](O)[C@H]3O)C(O)[C@H](N)C[C@@H]2N)[C@H](N)[C@@H](O)[C@@H]1O (stereo not given in full) | -1.08% [at 9.22 µM]
C=C1C(=C/C=C2\CCC[C@]3(C)[C@@H]([C@H](C)/C=C/[C@@H](O)C4CC4)CC[C@@H]23)C[C@@H](O)C[C@@H]1O | 9.95%
CN1[C@@H]2CC[C@H]1CC(OC(=O)c1c[nH]c3ccccc13)C2 (stereo not given in full) | 10.3%
CN(C)CC/C=C1\c2ccccc2Sc2ccc(Cl)cc21 | -1.7%
CO/N=C1\CN(c2nc3c(cc2F)c(=O)c(C(=O)O)cn3C2CC2)CC1CN (stereo not given) | 5.54%
CCCCC1=NC2(CCCC2)C(=O)N1Cc1ccc(-c2ccccc2-c2nn[nH]n2)cc1 | -0.86%
CC(=O)OCC(=O)[C@@]12OC(C)(C)O[C@@H]1C[C@H]1[C@@H]3C[C@H](F)C4=CC(=O)C=C[C@]4(C)[C@@]3(F)[C@@H](O)C[C@@]12C | -9.11%
O=C1OCCN1/N=C/c1ccc([N+](=O)[O-])o1 | -3.11%
Cc1c(C(C)C)c(=O)n(-c2ccccc2)n1C | 15.8%
Cc1c(C)n(Cc2ccccc2)c2ccc(C(=O)OCCN(C)C)cc12 | -17.5%
CC(=O)Oc1ccc2c(c1)CC[C@@H]1[C@@H]2CC[C@]2(C)[C@@H](O)CC[C@@H]12 | 14.5%
OC[C@@H](O)[C@@H](O[C@@H]1O[C@H](CO)[C@H](O)[C@H](O)[C@H]1O)[C@H](O)[C@@H](O)CO | 2.94%
CN=C(NC#N)Nc1ccc(C2=NNC(=O)CC2C)cc1 (stereo not given) | 2.28%
CCn1cc(C(=O)O)c(=O)c2cnc(N3CCCC3)nc21 | 4.15% [at 9.22 µM]
